Bioassay records from PubChem BioAssay.
A selection: hits, their analogues and other compounds. The true share with any hit is near 4%.
Gli-Sufu antag = antagonists of Gli-Sufu signaling | AID 588413 | actives 0.74% (n = 340,000) | Sufu-KO-LIGHT fibroblasts, Gli luciferase reporter luminescence | inhibition, % at 5 µM;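 active means inhibition above about 55%, limit read from the data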;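 further: 0% = DMSO-treated cells and 100% = wells with medium but no cells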
Mdm2-MdmX inh = inhibitors of human Mdm2/MdmX interaction; inhibition, % at 8 µM; O15151+Q00987; actives 3% (n = 330,000); SaOS-2 split-luciferase Mdm2/MdmX complementation, luminescence; AID 485346;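 active means inhibition of at least 50% at 8 µM in the primary screen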
PAX8 inh HTS = inhibitors of PAX8 transcriptional activity in RMG-I cells. RMG-I TPO-luciferase reporter, SteadyGlo, 24 h. inhibition, % at 12.6 µM. actives 1.2% (n = 360,000). AID 652154;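 active means mean replicate inhibition at least 60% with every replicate also reaching 60%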;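 further: luciferase light reporting Pax8 driven TPO promoter activity; plate controls were median of neutral control wells for no effect and mitoxantrone controls for full effect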
Shn3 inh set2 = reduces Shn3 3'UTR luciferase signal in osteoblasts. Clone20 osteoblast Shn3 3'UTR firefly luciferase, 24 h. inhibition, % at 12.5 µM. actives 0.52% (n = 360,000). AID 588674;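 active means mean inhibition of at least 75% with every replicate also reaching 75%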;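 further: 0% = median of neutral control wells and 100% = pilot-screen positive control compound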
Beta apoptosis = beta cell apoptosis inhibition | actives 0.8% (n = 300,000) | INS-1E cytokine-induced death, ATP luminescence, 48 h; percent of positive-control rescue, neutral wells zero | protection from apoptosis, % (no concentration beside the values);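 active means Every replicate reaches about 75%, or at least half do and their mean reaches it too, limit read from the data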;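 further: 0% = cytokine-treated negative control wells and 100% = positive control rescue; higher means more ATP so stronger rescue from cytokine killing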
CSC inhib = cancer stem cell inhibition | AID 2717 | actives 1.1% (n = 300,000) | cancer stem cell-like cells viability, luminescence | inhibition, % at 7.5 µM; in the data active means inhibition above about 75%; tested in HMLE shEcad cells
Mdm2 MdmX conf = confirmation of human Mdm2/MdmX interaction inhibitors; actives 55% (n = 10,000); Mdm2-MdmX binding, luminescent assay; shares compounds with Mdm2-MdmX inh; AID 489028; inhibition, % at 8 µM; in the data active means inhibition above about 40%
FLuc counter = counter-screen for Mdm2/MdmX inhibitors: full-length luciferase; shares compounds with Mdm2-MdmX inh; SaOS-2 full-length luciferase counterscreen, luminescence; inhibition, % at 8 µM; actives 77% (n = 6,200); AID 504607;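 active means mean inhibition at 8 µM reaching about 37%, which flags the compound as non-specific, limit read from the data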;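 further: p53-null SaOS-2 cells with luciferase driven by a doxycycline-inducible promoter; compound on cells about two nights before reading with doxycycline added after day one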
An asterisk follows results filed as active; nt = no result shown.

SMILES	Gli-Sufu antag	Mdm2-MdmX inh	PAX8 inh HTS	Shn3 inh set2	Beta apoptosis	CSC inhib	Mdm2 MdmX conf	FLuc counter
c1ccc2c(N3CCNCC3)nsc2c1	6	53*	-3	-12	2	13	64*	30
O=C(Cc1ccccc1)N1CCCCN2[C@@H](CO)[C@H](c3ccc(-c4ccccc4)cc3)[C@@H]2C1	nt	nt	-17	nt	nt	nt	nt	nt
CN1[C@@H]2Cn3c(cccc3=O)[C@H]1[C@@H](C(=O)NCC1CC1)[C@@H]2CO	nt	nt	-8	nt	nt	nt	nt	nt
COc1cc(/C=C(/C)[N+](=O)[O-])ccc1OCc1ccccc1Cl	-37	95*	nt	96*	92*	78*	100*	51*
COc1ccc(C#Cc2ccc([C@H]3[C@@H](CO)N4CCCCN(C(=O)Cc5ccccc5)C[C@H]34)cc2)cc1	nt	nt	-15	nt	nt	nt	nt	nt
CC[C@@]1(O)C(=O)OCc2c1cc1n(c2=O)Cc2cc3c(NC(=O)CN)cccc3nc2-1	31	84*	99*	27	71	108*	79*	57*
O=C(Cc1ccccc1)N1CC2(C1)[C@H](c1ccccc1)[C@H](CO)N2Cc1cccc(F)c1	nt	nt	17	nt	nt	nt	nt	nt
C[C@@H]1O[C@@H](O[C@@H]2C=C3CC[C@@H]4C(CC[C@]5(C)[C@@H](c6ccc(=O)oc6)CC[C@]45O)[C@@]3(C)CC2)[C@H](O)[C@H](O)[C@H]1O (stereo partly specified)	-2	87*	108*	3	-3	107*	70*	17
c1ccc(C2(N3CCCCC3)CCCCC2)cc1	-15	10	nt	7	nt	nt	nt	nt
COC(=O)C1=C(c2cc3ccccc3s2)C[C@@H]2CC[C@H]1N2C(=O)N1CCOCC1	-16	55*	24	0	-2	53	55*	55*
COC(=O)C1=C(c2ccc(F)cc2OCc2ccccc2)C[C@@H]2CC[C@H]1N2C(=O)NCCOc1ccccc1Cl	28	57*	36	1	4	23	29	nt
CCn1c(O)c(N=Nc2ccc(S(=O)(=O)N3CCOCC3)cc2)c(=O)n(CC)c1=S	2	58*	9	4	-8	15	21	nt
COc1ccc(C#Cc2ccc([C@H]3[C@H]4CN(C(=O)Cc5cccnc5)CCCCN4[C@H]3CO)cc2)cc1	nt	nt	22	nt	nt	nt	nt	nt
COc1cc2c(cc1OC)-c1c3c(cc4c1[C@@H](C2)N(C)CC4)OCO3	-2	54*	-15	-32	61	nt	48*	40*
C=C(C=O)CC1CC(O)[C@]2(C)OC3CC4OC5C[C@]6(C)O[C@]7(C)CCC8OC9C[C@]%10(C)OC%11C(C)=CC(=O)OC%11CC%10OC9C[C@@H](C)C8OC7CC6O[C@]5(C)CC5OC5C4OC3CC2O1 (stereo partly specified)	75*	99*	nt	59	101*	9	100*	1
COC(=O)[C@H]1[C@H](CO)[C@H]2Cn3c(ccc(-c4ccncc4)c3=O)[C@@H]1N2S(=O)(=O)c1ccccc1F	nt	nt	-1	nt	nt	nt	nt	nt
O=C1CN=C(c2ccccc2)c2oc3ccc(Br)cc3c2N1	3	4	nt	-8	2	-19	nt	nt
O=C1CN=C(c2ccc(Br)cc2)c2oc3ccccc3c2N1	14	58*	23	-1	3	-5	22	nt
C[CH2][Hg][S]c1ccccc1C(=O)O	76*	100*	109*	98*	114*	104*	100*	52*
COC(=O)[C@@H]1[C@@H](CO)[C@@H]2Cn3c(ccc(-c4ccccc4)c3=O)[C@H]1N2S(=O)(=O)c1ccccc1C	nt	nt	-3	nt	nt	nt	nt	nt
CCN1/C(=C\C=C\C2=[N+](CC)c3ccccc3C2(C)C)C(C)(C)c2ccccc21	94*	97*	nt	96*	119*	93*	96*	7
NC(=O)c1cc([N+](=O)[O-])cc([N+](=O)[O-])c1	16	nt	15	-18	nt	nt	nt	nt
COc1cc2c(cc1O)C[C@H]1NCCc3cc4c(c-2c31)OCO4	-7	61*	86*	4	29	65	39	41*
CCN1[C@@H]2c3ccc(-c4cccc(OC)c4)c(=O)n3C[C@H]1[C@H](CO)[C@H]2C(=O)OC	nt	nt	-6	nt	nt	nt	nt	nt
CCCCCCCSc1cc(OC)c(CCNC)cc1OC	10	53*	nt	94*	-2	41	26	nt
CC(C)CC#Cc1ccc([C@@H]2[C@@H](CO)N3CCCCN(C(=O)Cc4ccccn4)C[C@H]23)cc1	nt	nt	2	nt	nt	nt	nt	nt
